# Experimental data reported in PubChem BioAssay (Tox21).
# Where “and” joins values, the source holds several entries; their conditions need not be identical. Equal entries are not always repeated. Results filed as inconclusive are left out. A call without a number means that no potency is given here. Values without a mark were called inactive. Calls of active or inactive are those of the source. Calls follow the shape of the dose curve; as a rule, active = well fitted cell-killing curve with a large enough effect in the repeat runs; inconclusive = weak or mixed curves, or effect the other way; inactive = flat fitted curve, though single readings scatter.
# Experiments:
# [1] = cAMP Responsive Elements (CRE) small molecule antagonists, cell-based qHTS assay: qHTS cell viability counter screen (AID 2060913); conditions: CRE-bla HEK293T viability, CellTiter-Glo luminescence, 5 h; series mostly up to 92.4 µM; also: nearly all actives have a fitted effect of over 40% in size
# Procedure, shortened: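 Steps: cells plated and held 18 hrs at 37 C/5% CO2; compounds and NKH477 (0.25 uM final) added; 3 hrs incubation; reporter substrate read; CellTiter-Glo added to measure cytotoxicity by luminescence.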
# [2] = cAMP Responsive Elements (CRE) small molecule agonists, cell-based qHTS assay: qHTS cell viability counter screen (AID 2060914); conditions: CRE-bla HEK293T viability, CellTiter-Glo luminescence, 5 h; series mostly up to 92.4 µM; also: nearly all actives have a fitted effect of over 50% in size
# Procedure, shortened: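 In the same wells as the reporter read, viability of CRE-bla HEK 293T cells was quantified by CellTiter-Glo luminescence after a 3 h compound exposure.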
# Potency is read from the fitted curve at half-maximal effect.
SMILES,Potency [1],Potency [2],"viability change, negative = cytotoxic [1]","activity change, negative = cytotoxicity [2]"
CCOP(=S)(OCC)SCn1nnc2ccccc2c1=O,inactive,inactive,,
CCCCc1c(C)nc(NCC)nc1OS(=O)(=O)N(C)C,inactive,inactive,,
CC(C)(C)c1ccccc1O,inactive,inactive,,
COP(=S)(OC)SCn1nnc2ccccc2c1=O,inactive,inactive,,
CCOc1nc(C(Cl)(Cl)Cl)ns1,inactive,inactive,,
CC1N=C(N)OC1c1ccccc1 (stereo not drawn),inactive,inactive,,
O=C1C[C@@H]2OCC=C3CN4CC[C@]56c7ccccc7N1[C@H]5[C@H]2[C@H]3C[C@H]46,inactive,inactive,,
Cc1cccc(C#N)c1,inactive,inactive,,
N#Cc1c(Cl)cccc1Cl,inactive,inactive,,
N#CCCCl,inactive,inactive,,
Oc1cccc2cccnc12,inactive,inactive,,
Oc1cccc(Cl)c1Cl,inactive,inactive,,
Clc1ccc(C(Cl)(Cl)Cl)c(Cl)c1,inactive,inactive,,
C=CC(=O)[O][Sn]([CH2]CCC)([CH2]CCC)[CH2]CCC,8.63 µM (active),6.86 µM (active),,
O=[N+]([O-])c1ccccc1-c1ccccc1,inactive,inactive,,
CC(C)N(CCC(C(N)=O)(c1ccccc1)c1ccccn1)C(C)C (stereo not drawn),inactive,inactive,,
COc1ccc(O)c(C(C)(C)C)c1,inactive,inactive,,
O=CC(Br)(Br)Br,inactive,inactive,,
Brc1c(Br)c(Br)c(Br)c(Br)c1Br,,,0.231% [at 8.39 µM],7.31% [at 8.39 µM]
COc1ncc(F)c2nc(S(=O)(=O)Nc3c(F)cccc3F)nn12,inactive,inactive,,
C[C@]12CC[C@H]3[C@@H](CCC4=CC(=O)CC[C@@H]43)[C@@H]1CC[C@@H]2O,inactive,inactive,,
ClCOCCl,inactive,inactive,,

SMILES,Potency [1],Potency [2],"viability change, negative = cytotoxic [1]","activity change, negative = cytotoxicity [2]"
CN(C)C(=O)Nc1cccc(OC(=O)NC(C)(C)C)c1,inactive,inactive,,
Cc1ccc(N=C=O)cc1N=C=O,inactive,inactive,,
CN(C)CCc1c[nH]c2ccc(O)cc12,inactive,inactive,,
CCCCC(CC)COC(=O)c1c(Br)c(Br)c(Br)c(Br)c1C(=O)OCC(CC)CCCC (stereo not drawn),inactive,inactive,,
CCN(CC)CCN1C(=O)CN=C(c2ccccc2F)c2cc(Cl)ccc21,inactive,inactive,,
O=C1C2CC=CCC2C(=O)N1SC(Cl)(Cl)Cl (stereo not drawn),inactive,inactive,,
Brc1c(Br)c(Br)c(Oc2c(Br)c(Br)c(Br)c(Br)c2Br)c(Br)c1Br,,,-10% [at 18.9 µM],4.51% [at 18.9 µM]
Cc1cccc(C)c1NC(=O)CN1CCCC1=O,inactive,inactive,,
NCCOS(=O)(=O)O,inactive,inactive,,
O=C1CCCCC1Cl (stereo not drawn),inactive,inactive,,
CCC(C(N)=O)N1CCCC1=O (stereo not drawn),inactive,inactive,,
CCC[N+](=O)[O-],inactive,inactive,,
O=C=Nc1ccc(Cl)cc1,inactive,inactive,,
CC(C)O.CC(C)O.OCCN(CCO)CCO.OCCN(CCO)CCO.[Ti],inactive,inactive,,
CCOP(=S)(OCC)SCCl,inactive,inactive,,
NNCCO,inactive,inactive,,
C=C(C)CN(CC)c1c([N+](=O)[O-])cc(C(F)(F)F)cc1[N+](=O)[O-],inactive,inactive,,
CCCCCCCCCCCC#N,inactive,inactive,,
CCc1cnc(C2=NC(C)(C(C)C)C(=O)N2)c(C(=O)O)c1 (stereo not drawn),inactive,inactive,,
CCCCCl,inactive,inactive,,
C/C=C/C=O,inactive,inactive,,
CCC[CH2][Sn]([CH2]CCC)([O]C(C)=O)[O]C(C)=O,inactive,inactive,,

SMILES,Potency [1],Potency [2],"viability change, negative = cytotoxic [1]","activity change, negative = cytotoxicity [2]"
CCC(C)c1cc([N+](=O)[O-])cc([N+](=O)[O-])c1O (stereo not drawn),inactive,inactive,,
C[C@]12CC[C@H]3[C@@H](CCC4=CC(=O)CC[C@@]43C)[C@@H]1CC[C@@H]2O,inactive,inactive,,
Cc1ccc2c(c1)C1CN(C)CCC1N2 (stereo not drawn),,,-0.367% [at 18.9 µM],-0.524% [at 18.9 µM]
O=C(NC(=O)c1c(F)cccc1F)Nc1cc(Cl)c(OC(F)(F)C(F)F)c(Cl)c1,inactive,inactive,,
Cc1cc(=O)[nH]o1,inactive,inactive,,
CC1(C)CN=C(NN=C(/C=C/c2ccc(C(F)(F)F)cc2)/C=C/c2ccc(C(F)(F)F)cc2)NC1,inactive,inactive,,
Nc1c(Br)cc([N+](=O)[O-])cc1[N+](=O)[O-],inactive,inactive,,
OCCCBr,inactive,inactive,,
CCC(C)(C)c1ccc(O)c(C(C)(C)CC)c1,27.3 µM (active),30.3 µM (active) and 24.3 µM (active),,
C#CCN1C(=O)COc2cc(F)c(N3C(=O)C4=C(CCCC4)C3=O)cc21,inactive,inactive,,
BrCBr,inactive,inactive,,
ClCCCCCCCl,inactive,inactive,,
Nc1ccccc1,inactive,inactive,,
O=P(O)(O)CCCl,inactive,inactive,,
COP(=S)(OC)Oc1cc(Cl)c(Cl)cc1Cl,inactive,inactive,,
COC(=O)N(C(=O)N1COC2(C(=O)OC)Cc3cc(Cl)ccc3C2=N1)c1ccc(OC(F)(F)F)cc1 (stereo not drawn),inactive,inactive,,
CCS(=O)(=O)c1cccnc1S(=O)(=O)NC(=O)Nc1nc(OC)cc(OC)n1,inactive,inactive,,
CN[C@@H](C)[C@H](O)c1ccccc1,inactive,inactive,,
Nc1cc(Cl)cc(C(=O)O)c1Cl,inactive,inactive,,
CN(N=O)c1ccc([N+](=O)[O-])cc1,inactive,inactive,,
